# Assay results: paper PMC7862700, “An all-to-all approach to the identification of sequence-specific readers for epigenetic DNA modifications on cytosine”
# What was measured:
# Assay in all cases: DAPPL (digital affinity profiling via proximity ligation, sequencing); 10 mM Tris-HCl pH 7.5, 50 mM NaCl, 1 mM DTT, 4% glycerol, room temperature, 30 min; GST-TFs on glutathione beads, 16-mer random dsDNA library, 0.1% formaldehyde crosslink after washing; high values mean tight binding
# Conditions in all cases: protein: recombinant; tags: N-terminal GST; dsDNA, one strand shown
# SPIC = biological target: T1, SPIC (Homo sapiens, UniProt Q8N5J4 1-248)
# T1 sequence: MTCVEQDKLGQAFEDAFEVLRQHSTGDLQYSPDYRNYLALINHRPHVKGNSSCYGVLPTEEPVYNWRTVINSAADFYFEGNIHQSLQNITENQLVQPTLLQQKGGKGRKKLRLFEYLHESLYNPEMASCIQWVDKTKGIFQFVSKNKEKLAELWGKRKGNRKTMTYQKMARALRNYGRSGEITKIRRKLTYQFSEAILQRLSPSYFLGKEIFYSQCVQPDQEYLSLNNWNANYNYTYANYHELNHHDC
# Summary of the method: (§1)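 Yeast served to express human transcription factors as GST fusions, which were then captured on glutathione beads and labelled with DNA barcodes. Pooled with a tag-only sample, they were incubated with 200 nmole of a 16-mer random double-stranded DNA library for 30 min at room temperature in Tris/NaCl/DTT/glycerol buffer, washed, crosslinked with 0.1% formaldehyde, ligated by proximity, amplified by PCR and sequenced. Dividing each hexamer's read frequency for a factor by its frequency for the tag-only sample gives the binding signal.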
# ELF4 = ELF4 (Homo sapiens, UniProt Q99607 1-663)
# Summary of the method: as §1
# ELK4 = biological target: T2, ELK4 (Homo sapiens, UniProt P28324-2 1-405)
# T2 sequence: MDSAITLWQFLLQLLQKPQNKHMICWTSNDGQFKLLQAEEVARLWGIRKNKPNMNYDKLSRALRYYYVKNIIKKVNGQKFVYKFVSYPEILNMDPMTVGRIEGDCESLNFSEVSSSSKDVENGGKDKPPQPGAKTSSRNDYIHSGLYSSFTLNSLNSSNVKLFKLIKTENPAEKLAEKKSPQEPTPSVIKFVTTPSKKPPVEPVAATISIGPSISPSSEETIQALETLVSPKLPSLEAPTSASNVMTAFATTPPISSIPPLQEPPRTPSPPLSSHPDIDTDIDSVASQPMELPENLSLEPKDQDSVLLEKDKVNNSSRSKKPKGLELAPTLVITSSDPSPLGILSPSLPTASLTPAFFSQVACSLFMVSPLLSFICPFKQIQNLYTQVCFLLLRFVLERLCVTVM
# Summary of the method: as §1
# ETV2 = biological target: T3, ETV2 (Homo sapiens, UniProt O00321 1-342)
# T3 sequence: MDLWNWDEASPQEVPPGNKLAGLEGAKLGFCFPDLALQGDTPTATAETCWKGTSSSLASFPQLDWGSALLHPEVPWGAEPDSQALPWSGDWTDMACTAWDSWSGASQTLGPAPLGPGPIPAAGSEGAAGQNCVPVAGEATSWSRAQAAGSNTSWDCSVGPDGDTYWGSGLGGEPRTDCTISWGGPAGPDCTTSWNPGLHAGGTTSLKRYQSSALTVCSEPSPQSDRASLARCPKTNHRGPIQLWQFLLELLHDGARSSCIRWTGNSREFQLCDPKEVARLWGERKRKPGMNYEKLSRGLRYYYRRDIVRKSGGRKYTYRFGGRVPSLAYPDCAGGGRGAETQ
# Summary of the method: as §1
# ELF3 = biological target: T4, ELF3 (Homo sapiens, UniProt P78545 1-371)
# T4 sequence: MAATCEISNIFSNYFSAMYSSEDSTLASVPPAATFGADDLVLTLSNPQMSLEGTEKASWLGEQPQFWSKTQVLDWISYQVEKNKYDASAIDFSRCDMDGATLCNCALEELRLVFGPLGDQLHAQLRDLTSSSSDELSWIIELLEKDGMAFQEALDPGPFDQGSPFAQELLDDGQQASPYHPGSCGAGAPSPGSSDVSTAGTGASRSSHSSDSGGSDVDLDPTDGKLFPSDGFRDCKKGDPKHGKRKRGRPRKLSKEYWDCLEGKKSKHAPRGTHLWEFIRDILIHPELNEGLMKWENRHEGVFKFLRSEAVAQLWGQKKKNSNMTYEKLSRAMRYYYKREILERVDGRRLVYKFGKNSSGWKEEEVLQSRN
# Summary of the method: as §1
# ETV1 = ETV1 (Homo sapiens, UniProt P50549 1-477)
# Summary of the method: as §1
# ERF = biological target: T5, ERF (Homo sapiens, UniProt P50548 1-548)
# T5 sequence: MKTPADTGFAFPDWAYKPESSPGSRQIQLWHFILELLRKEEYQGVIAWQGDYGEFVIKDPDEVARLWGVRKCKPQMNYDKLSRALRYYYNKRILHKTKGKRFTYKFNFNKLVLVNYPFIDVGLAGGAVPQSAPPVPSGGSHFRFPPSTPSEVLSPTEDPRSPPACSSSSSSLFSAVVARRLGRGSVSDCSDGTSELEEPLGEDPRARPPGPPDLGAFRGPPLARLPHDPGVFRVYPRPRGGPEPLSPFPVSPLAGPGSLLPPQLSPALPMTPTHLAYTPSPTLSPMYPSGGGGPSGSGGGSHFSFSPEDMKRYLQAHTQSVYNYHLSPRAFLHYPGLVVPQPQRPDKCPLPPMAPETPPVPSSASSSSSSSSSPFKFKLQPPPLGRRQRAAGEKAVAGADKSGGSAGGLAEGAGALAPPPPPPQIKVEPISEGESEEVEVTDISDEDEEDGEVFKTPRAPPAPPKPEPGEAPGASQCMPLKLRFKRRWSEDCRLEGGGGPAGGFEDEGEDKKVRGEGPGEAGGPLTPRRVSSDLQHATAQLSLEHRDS
# Summary of the method: as §1
# ETV7 = biological target: T6, ETV7 (Homo sapiens, UniProt Q9Y603 1-341)
# T6 sequence: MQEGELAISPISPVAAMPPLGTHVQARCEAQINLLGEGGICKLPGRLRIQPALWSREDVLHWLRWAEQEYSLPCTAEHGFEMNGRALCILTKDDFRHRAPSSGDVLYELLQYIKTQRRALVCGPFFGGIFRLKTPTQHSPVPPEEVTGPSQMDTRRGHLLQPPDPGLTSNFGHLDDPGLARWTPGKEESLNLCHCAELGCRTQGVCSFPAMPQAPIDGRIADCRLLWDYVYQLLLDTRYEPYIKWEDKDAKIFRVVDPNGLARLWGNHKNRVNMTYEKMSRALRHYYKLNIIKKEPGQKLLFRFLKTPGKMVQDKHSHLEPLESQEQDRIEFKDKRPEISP
# Summary of the method: as §1
# ETV3 = biological target: T7, ETV3 (Homo sapiens, UniProt P41162-2 1-143)
# T7 sequence: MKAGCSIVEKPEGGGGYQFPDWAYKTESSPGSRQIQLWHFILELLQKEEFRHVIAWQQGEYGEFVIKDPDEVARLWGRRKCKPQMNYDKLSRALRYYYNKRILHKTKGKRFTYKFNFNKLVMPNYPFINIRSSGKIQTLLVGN
# Summary of the method: as §1
# ETV6 = ETV6 (Homo sapiens, UniProt P41212 1-452)
# Summary of the method: as §1
# ETV6, sequence (P41212 whole entry): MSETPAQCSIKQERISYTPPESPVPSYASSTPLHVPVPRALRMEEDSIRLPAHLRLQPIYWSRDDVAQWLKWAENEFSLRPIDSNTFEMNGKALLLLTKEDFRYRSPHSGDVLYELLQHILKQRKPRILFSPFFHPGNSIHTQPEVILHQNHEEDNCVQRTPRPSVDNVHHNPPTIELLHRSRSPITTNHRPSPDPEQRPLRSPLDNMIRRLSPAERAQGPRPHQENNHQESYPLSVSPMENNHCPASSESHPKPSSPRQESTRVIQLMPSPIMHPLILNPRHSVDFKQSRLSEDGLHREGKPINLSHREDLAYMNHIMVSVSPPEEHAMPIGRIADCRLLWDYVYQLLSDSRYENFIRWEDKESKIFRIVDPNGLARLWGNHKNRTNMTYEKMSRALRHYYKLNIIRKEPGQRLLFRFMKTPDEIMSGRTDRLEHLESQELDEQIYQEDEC
# ETV1, sequence (P50549 whole entry): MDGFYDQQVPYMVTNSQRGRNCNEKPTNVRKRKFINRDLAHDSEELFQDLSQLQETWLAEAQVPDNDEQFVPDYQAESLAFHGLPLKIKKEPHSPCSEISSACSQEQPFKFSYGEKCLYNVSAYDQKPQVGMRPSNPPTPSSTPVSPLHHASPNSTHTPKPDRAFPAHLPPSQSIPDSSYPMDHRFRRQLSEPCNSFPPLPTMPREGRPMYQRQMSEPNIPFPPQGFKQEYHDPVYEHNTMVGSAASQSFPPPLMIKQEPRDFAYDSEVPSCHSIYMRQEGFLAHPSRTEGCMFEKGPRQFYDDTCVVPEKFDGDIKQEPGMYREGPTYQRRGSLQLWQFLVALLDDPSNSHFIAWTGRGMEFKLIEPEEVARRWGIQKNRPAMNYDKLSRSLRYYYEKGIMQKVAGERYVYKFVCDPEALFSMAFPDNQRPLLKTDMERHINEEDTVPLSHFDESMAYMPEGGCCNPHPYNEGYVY
# ELF4, sequence (Q99607 whole entry): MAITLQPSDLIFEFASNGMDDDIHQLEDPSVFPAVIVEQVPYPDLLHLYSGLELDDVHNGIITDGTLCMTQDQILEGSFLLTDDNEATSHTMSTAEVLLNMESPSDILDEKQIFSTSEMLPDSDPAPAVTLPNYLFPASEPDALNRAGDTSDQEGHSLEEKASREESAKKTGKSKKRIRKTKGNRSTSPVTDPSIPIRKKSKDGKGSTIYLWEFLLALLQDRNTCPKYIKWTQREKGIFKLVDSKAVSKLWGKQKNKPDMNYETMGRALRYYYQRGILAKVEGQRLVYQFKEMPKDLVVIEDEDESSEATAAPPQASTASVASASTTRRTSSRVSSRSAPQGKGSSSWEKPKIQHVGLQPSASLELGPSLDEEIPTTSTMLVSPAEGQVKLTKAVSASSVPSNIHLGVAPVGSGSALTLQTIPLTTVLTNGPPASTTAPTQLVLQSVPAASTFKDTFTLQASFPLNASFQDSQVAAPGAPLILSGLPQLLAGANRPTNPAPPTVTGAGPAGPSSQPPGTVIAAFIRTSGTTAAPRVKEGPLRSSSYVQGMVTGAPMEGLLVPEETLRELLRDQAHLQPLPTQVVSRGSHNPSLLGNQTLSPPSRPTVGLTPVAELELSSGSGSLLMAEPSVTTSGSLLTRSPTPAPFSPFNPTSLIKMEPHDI
sequence,measurement,setting,value
GCACCT,binding signal,SPIC,"1 fold enrichment (6-mer frequency, TF over GST control)"
same,binding signal,ELF4,"1.13 fold enrichment (6-mer frequency, TF over GST control)"
same,binding signal,ELK4,"1.16 fold enrichment (6-mer frequency, TF over GST control)"
same,binding signal,ETV2,"1.25 fold enrichment (6-mer frequency, TF over GST control)"
same,binding signal,ELF3,"1.06 fold enrichment (6-mer frequency, TF over GST control)"
same,binding signal,ETV1,"1.1 fold enrichment (6-mer frequency, TF over GST control)"
same,binding signal,ERF,"1.29 fold enrichment (6-mer frequency, TF over GST control)"
same,binding signal,ETV7,"1.11 fold enrichment (6-mer frequency, TF over GST control)"
same,binding signal,ETV3,"1.13 fold enrichment (6-mer frequency, TF over GST control)"
same,binding signal,ETV6,"1.12 fold enrichment (6-mer frequency, TF over GST control)"
